In the library only some 6.5% were active in any assay of this set; here they are far more common.
FMDV antiviral: blocks foot and mouth disease virus. FMDV antiviral cell-based qHTS. Potency, µM (top dose mostly 57.9 µM), for inactives: top-dose activity change, negative = inhibition, actives largely listed as inhibitors. hit rate 1.2% among 410,000. AID 1159524; calls by dose curve; tested in HEK293T cells; further: read-out not given here; potency means the concentration at half of the fitted maximal effect; nearly all actives have a fitted effect of over 45% in size
VACV mCherry inh: inhibitors of vaccinia virus infection (mCherry reporter signal) | Vaccinia virus mCherry reporter infection, fluorescence | Potency, µM (series often up to 36.5 µM), for the others: top-dose activity change, negative = inhibition, hits mostly inhibitors | hit rate 0.63% among 310,000 | AID 720579; calls by dose curve; tested in A549 cells; further: potency means the concentration at half of the fitted maximal effect; nearly all actives have a fitted effect of over 35% in size
LASV entry inh: blocks Lassa virus binding to or entry into cells. Lassa virus pseudotype entry inhibition, cell reporter. AID 540256. Potency, µM (top dose mostly 37.9 µM), for the others: top-dose activity change, negative = inhibition, most hits filed as inhibitors. hit rate 1.2% among 300,000; calls by dose curve; tested in HEK293 cells; further: potency means the concentration at half of the fitted maximal effect; nearly all actives have a fitted effect of over 50% in size
MARV entry inh: blocks Marburg virus binding to or entry into cells; Marburg virus pseudotyped entry inhibition, cell reporter; hit rate 1.8% among 300,000; Potency, µM (highest dose often 37.8 µM), for the others: top-dose activity change, negative = inhibition, usual class: inhibitors; calls by dose curve; tested in HEK293 cells; further: potency means the concentration at half of the fitted maximal effect
HCMV inh: blocks human cytomegalovirus replication | hit rate 4.5% among 410,000 | HFF cells, HCMV-luciferase reporter, 72 h; active compounds read low | activity change, negative = inhibition, % at 57.5 µM; in the data active means activity change below about -60%; inconclusive means no clear call, values can overlap the other calls; inactive means above about -39%
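Two-dose cell screen: HFF monolayers treated with compounds and infected with luciferase-expressing HCMV at 1 PFU/cell, 72 h at 37C, then lysed for luciferase measurement.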
VACV Venus inh: vaccinia inhibition (Venus reporter) | Potency, µM (highest dose often 36.5 µM), for inactives: top-dose activity change, negative = inhibition, most hits filed as inhibitors | hit rate 0.46% among 330,000 | Vaccinia virus Venus reporter expression, fluorescence; calls by dose curve; tested in A549 cells; further: potency means the concentration at half of the fitted maximal effect; nearly all actives have a fitted effect of over 30% in size
An asterisk follows results filed as active; i = inactive; ? = inconclusive; / = no result given; ! = not active in a repeat; [ ] = another dose, or the depositor's remark. On the % scale 0 is the no-effect control and ±100 the full control effect.

SMILES | FMDV antiviral | VACV mCherry inh | LASV entry inh | MARV entry inh | HCMV inh | VACV Venus inh
C=CCOC(=O)C1=C(C)NC(SCC(=O)Nc2ccc(C)c(Cl)c2)=C(C#N)[C@@H]1c1ccco1 | / | / | / | 10µM* | / | /
COc1cc(C(=O)NC2(C(F)(F)F)C(=O)NC(C)=C2C#N)cc(OC)c1OC (stereo not drawn) | -10% | -7% | 20%[46.1 µM] | / | 9 | -1%
Nc1nc(N)c2nc(CNc3ccc(C(=O)N[C@@H](CCC(=O)O)C(=O)O)cc3)cnc2n1 | -16% | -13% | / | / | / | -1%
CC(=O)N1CCc2c(sc3c2c(=O)n(-c2ccc(C)cc2)c(=O)n3Cc2ccccc2C)C1 | -13% | -1% | / | -5%[46.1 µM] | -26 | -12%
Cc1ccc(-n2nc3c(N4CCC(C(=O)N5CCC(C(N)=O)CC5)CC4)nnc(C)c3c2C)cc1 | -24% | / | / | / | -61* | /
Cc1ccc2occ(/C=N/NC(=O)c3ccccc3O)c(=O)c2c1 | 10% | / | / | / | -83* | /
CC1CCCC=CC2CC(O)CC2C(O)/C=C\C(=O)O1 (stereo not drawn) | / | / | / | 0.4µM* | / | /
CC1CC(Nc2ccccc2)c2ccccc2N1C(=O)c1ccccc1F (stereo not drawn) | ? | / | / | / | -67* | /
CCOC(=O)C1=C(C)N=c2s/c(=C\c3ccncc3)c(=O)n2C1c1ccc2c(c1)OCO2 (stereo not drawn) | 25µM* | / | -14% | -14% | -13 | -18%
Cc1cc(NCc2ccccn2)n2nc(C)c(-c3ccccc3)c2n1 | -7% | 5.6µM* | ? | 10µM* | -83* | ?
Cc1ccc(S(=O)(=O)N2CCOCC2)cc1C(=O)O | 6% | / | -12% | -2% | 3 | /
Oc1c(C(c2ccccc2Cl)N2CCN(Cc3ccccc3)CC2)sc2nc(-c3ccco3)nn12 (stereo not drawn) | -5% | -9% | 1%[46.1 µM] | / | 1 | -4%
COc1ccc(CCNC(=O)C(=O)NCC2CCCN2S(=O)(=O)c2ccccc2)cc1OC (stereo not drawn) | 22µM* | -29% | ? | ? | -4 | -24%
COCCn1c(=O)[nH]c2cc(C(=O)N3CCN(c4ccc(Cl)cc4)CC3)ccc2c1=O | 16µM*! | ? | 21%[46.1 µM] | ? | -23 | -2%
COc1ccc(CC(=O)Nc2nc(-c3ccc(F)c(F)c3)cs2)cc1 | ? | -4% | ? | ? | ? | -6%
CC(C)CNC(=O)c1coc(=O)c(Br)c1 | ? | / | 16µM* | ? | -77* | /
Cc1csc(N/N=C/c2ccccn2)n1 | ? | ? | ? | ? | -103* | ?
Oc1ccc(Cc2ccc(Cl)cc2)c(O)c1 | -16% | ? | -3%[46.1 µM] | -3%[46.1 µM] | -62* | -3%
Cc1sc2ncn(CC(=O)N(C)c3ccc(C(C)C)cc3)c(=O)c2c1S(=O)(=O)N1CCC(C)CC1 | -18% | -14% | 6%[46.1 µM] | 10%[46.1 µM] | -11 | -9%
CCOc1ccc(-c2nnc(SCC(=O)NCc3ccc(Cl)cc3)o2)cc1 | 11% | -19% | 18%[46.1 µM] | 3%[46.1 µM] | 10 | -12%
COc1ccc([C@H]2/C(=C(\O)c3ccc(OC(C)C)cc3)C(=O)C(=O)N2CCCN2CCOCC2)cc1 | / | / | / | -13% | / | /
COc1ccccc1C(=O)OCC(=O)Nc1ccc(N2CCCCC2)cc1 | / | -3% | / | / | / | -11%
Cc1ccc(C)c(NC(=O)Nc2csc3c2CCCC3)c1 | -16% | -9% | / | ? | ? | -10%
COc1ccc(S(=O)(=O)N2CCc3ccccc32)cc1OC | 1% | 6% | ? | ? | -22 | -28%
COc1cccc(CNc2nc3cc(-c4ccc(F)cc4)sc3c(=O)n2C)c1OC | -20% | 7% | / | / | -71* | -12%
SMILES | FMDV antiviral | VACV mCherry inh | LASV entry inh | MARV entry inh | HCMV inh | VACV Venus inh
CNC(=O)/C(=C/c1ccc2c(c1)OCO2)NC(=O)c1ccc(Br)cc1 | -3% | -18% | 7% | ? | 15 | -5%
Cc1ccc2c(C)nc(Nc3nc(CSc4nnnn4-c4ccccc4)cc(=O)[nH]3)nc2c1 | 11% | ? | ? | -2% | -101* | ?
O=C(CCl)N1c2ccccc2Sc2ccc3ccccc3c21 | 32µM* | ? | / | / | / | 10µM*
CCN(CC)CCN(C(=O)CCS(=O)(=O)c1ccccc1)c1nc2cc(C)cc(C)c2s1 | ? | -2% | ? | ? | -8 | -20%
Cc1ccc(NC(=O)c2ccc(NC(=O)C3CCCC3)cc2)c(C)c1 | / | -22% | / | / | / | -10%
O=C(Nc1cccc(Cl)c1)OCc1cn(-c2ccccc2)nn1 | 2.5µM* | -2% | ? | 16%[46.1 µM] | -15 | 2%
COC(=O)CC1C(=O)NCCN1C(=S)Nc1cc(C)cc(C)c1 (stereo not drawn) | -20% | i | 0% | -6% | -33 | -7%
COc1cccc(NC(=O)C(=O)NCCCn2ccnc2)c1 | 45% | 9% | 20% | -9%[46.1 µM] | -64* | 10%
COc1ccc(-c2csc(NC(=O)Cc3cc(OC)c(OC)c(OC)c3)n2)cc1OC | 14µM* | -23% | / | ? | ? | -25%
COC(=O)c1ccc(Nc2ncnc3c2cnn3-c2ccccc2)cc1 | -10% | -11% | 20%[46.1 µM] | / | -34 | -6%
COc1ccc(C(=O)NNC(=S)NC(=O)C(C)(C)C)cc1 | -4% | 4µM* | ? | ? | -31 | ?
COc1ccc(NS(=O)(=O)c2cc(C(=O)N3CCN(C(C)=O)CC3)ccc2Cl)cc1 | 3% | i | -23%[46.1 µM] | -12%[46.1 µM] | -19 | 7%
CCN1C(=O)C(C(=O)Nc2ccc(OC)cc2)C2CC1(C)Oc1ccccc12 (stereo not drawn) | -21% | -4% | 16% | -13% | 19 | -17%
O=C(CN1C(=O)COc2ccc(S(=O)(=O)N3CCCCCC3)cc21)Nc1cccc(Cl)c1 | -1% | -16% | -18%[46.1 µM] | / | -72* | -14%
CCN(CC)c1ccc2cc(-c3nc4ccccc4[nH]3)c(=O)oc2c1 | 4.5µM* | 2% | ? | ? | / | 2%
CCc1ccc(NC(=O)CC2C(=O)OCCN2CC)cc1 (stereo not drawn) | -4% | -12% | -7%[46.1 µM] | -27%[46.1 µM] | 9 | -4%
CCNC(=O)c1nn(-c2ccccc2C)nc1CO | -7% | -9% | 12%[46.1 µM] | 7%[46.1 µM] | 47 | -3%
Cc1cc(C)cc(NS(=O)(=O)c2ccc(-c3cc(C)no3)cc2)c1 | 21% | -29% | ? | / | -80* | ?
COc1ccccc1N1CCN(S(=O)(=O)c2c(C)sc3ncn(CC(=O)N(C)c4ccc(C(C)C)cc4)c(=O)c23)CC1 | 0% | -15% | -26%[46.1 µM] | 23%[46.1 µM] | -7 | -14%
CC(=O)N1CCC[C@H]1C(=O)NCC1Cc2cc(Cl)cc(-c3ccc4[nH]ccc4c3)c2O1 (stereo partly drawn) | 16% | -19% | / | / | / | -10%
CN(C)c1ccc(/C=C/c2cccc[n+]2[O-])cc1 | 5% | i | ? | -19%[46.1 µM] | 135 | -8%
CCOC(CNc1ncnc2sc(-c3ccccc3)cc12)OCC | -22% | / | / | / | -72* | /
Cc1nc(SCC(=O)Nc2nc3ccccc3s2)c(C#N)c(C)c1C | 0.1µM* | / | ? | ? | -94* | /
